According to PubChem BioAssay AID588591 (National Center for Advancing Translational Sciences (NCATS), 2011):
“And” between values parts separate entries of the source, which are not always exact repeats. Equal values may be shown once. In all, about 390,000 compounds went through this assay and about 4,700 (1.2%) were called active. Not shown: some 4% with an inconclusive outcome. This is one part of a sample in which actives are shown more often than they occur. Calls come from the whole dose curve; as a rule, active = well fitted inhibition curve with a large enough effect; inconclusive = small, poorly fitted or top-dose-only effect, or another doubt; inactive = no such curve, though single readings can be large or run the other way.

molecular target: DNA polymerase eta (Homo sapiens) (UniProt Q9Y253); test: qHTS for Inhibitors of Polymerase Eta; details: recombinant Pol eta, fluorescent DNA replication assay; series mostly up to 114 µM; activity change, negative = inhibition: at the top concentration
Sequence (Q9Y253 whole entry, looked up): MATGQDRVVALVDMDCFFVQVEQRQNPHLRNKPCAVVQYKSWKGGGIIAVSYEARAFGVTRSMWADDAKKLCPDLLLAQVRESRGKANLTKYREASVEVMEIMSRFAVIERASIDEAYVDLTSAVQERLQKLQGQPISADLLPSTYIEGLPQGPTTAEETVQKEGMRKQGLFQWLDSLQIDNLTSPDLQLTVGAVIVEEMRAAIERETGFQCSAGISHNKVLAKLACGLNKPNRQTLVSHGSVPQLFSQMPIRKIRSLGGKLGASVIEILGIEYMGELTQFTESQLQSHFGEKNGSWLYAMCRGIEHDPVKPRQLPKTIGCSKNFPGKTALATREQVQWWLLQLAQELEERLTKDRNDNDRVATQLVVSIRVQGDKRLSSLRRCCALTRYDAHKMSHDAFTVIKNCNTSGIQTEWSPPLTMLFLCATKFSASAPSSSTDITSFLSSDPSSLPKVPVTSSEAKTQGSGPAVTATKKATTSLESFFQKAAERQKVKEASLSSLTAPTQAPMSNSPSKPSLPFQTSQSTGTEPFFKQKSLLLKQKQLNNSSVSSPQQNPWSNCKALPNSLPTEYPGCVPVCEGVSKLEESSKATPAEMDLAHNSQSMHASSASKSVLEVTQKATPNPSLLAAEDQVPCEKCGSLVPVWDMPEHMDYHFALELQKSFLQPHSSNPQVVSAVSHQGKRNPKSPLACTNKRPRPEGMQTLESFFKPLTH
Summary of the method: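 Pol eta (10 nM) was preincubated with compounds for 15 min at room temperature, after which fluorescent replication substrate (50 nM final) was added to start the reaction. Fluorescence was read kinetically at 0 and 10 min.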
% is set by controls: 0 for no effect and ±100 for the full control effect; potency is the fitted concentration of half-maximal effect.

| SMILES | activity change, negative = inhibition | Potency |
| --- | --- | --- |
| O=C(CCC(=O)N1CC2CCCN2c2ccccc21)NCc1ccccc1Cl (centres undefined) | -1.54% (inactive) | – |
| Cc1cc(/C=N/Nc2ccc([N+](=O)[O-])cn2)c(C)n1-c1cccc(C(=O)O)c1 | – | 22.4 µM (active) |
| CCOc1ccc(NC(=O)C/C(C)=N/NC(=O)Cc2cccs2)cc1 | -8.22% (inactive) | – |
| COc1cccc(-n2c(=O)c3c(C)c(C(=O)N(C)C)sc3n(Cc3cccc(C)c3)c2=O)c1 | -8.38% (inactive) | – |
| COc1ccc(N2CCN(C3CCCCC3NS(=O)(=O)c3ccccc3)CC2)cc1 (centres undefined) | -26.2% (inactive) | – |
| O=C(CSc1nc(-c2cccc(F)c2)[nH]c1-c1ccccc1)Nc1ccc2c(c1)OCO2 | -6.06% (inactive) | – |
| CC(C)c1ccc(Cn2c(COc3ccccc3)nc3ccccc32)cc1 | -7.81% (inactive) | – |
| CC(C)NC(=O)/C(C#N)=C\c1ccc(N(C)C)c(Br)c1 | -1.4% (inactive) | – |
| Clc1ccc(CSc2nncn3c2cc2occc23)cc1 | -28.9% (inactive) | – |
| Fc1ccccc1Oc1ncnc2c1oc1ccccc12 | -14.1% (inactive) | – |
| CC(C)c1ccc2c(c1)c(SC(C)(C)C)c(CC(C)(C)C(=O)O)n2Cc1ccc(Cl)cc1 | – | 35.5 µM (active) and 25.1 µM (active) |
| COc1ccc(-c2nc3c4ccccc4n(CC(=O)Nc4ccc(C(C)=O)cc4)c(=O)n3n2)cc1 | -3.59% (inactive) | – |
| O=C(NCc1ccco1)c1sc2cccc(F)c2c1Cl | -2.34% (inactive) | – |
| Cc1cccc(-c2nc(SCc3ccc(Br)cc3)n3[nH]c(=O)cc3n2)c1 | -7.93% (inactive) | – |
| C[C@H](CO)N1C[C@H](C)[C@H](CN(C)C(=O)Nc2ccc(C(F)(F)F)cc2)Oc2c(NC(=O)c3ccncc3)cccc2C1=O | – | 89.1 µM (active) |
| O=C(O)CCc1cccnc1 | -2.96% (inactive) | – |
| CCNS(=O)(=O)c1cc(-c2nnc(Nc3cccc(C(F)(F)F)c3)c3ccccc23)ccc1C | -18.4% (inactive) | – |
| O=C(c1ccccc1)c1ccc(OC(=O)N2CCCC2)cc1 | -11.8% (inactive) | – |
| COc1ccc(Cc2nnc(NC(=O)Cc3cccs3)s2)cc1 | – | 1 µM (active) |
| CN(c1ccccc1)S(=O)(=O)c1ccc(Cl)c(C(=O)OCC(=O)N2CCOCC2)c1 | -22.1% (inactive) | – |
| Cc1cc(C(=O)CC#N)c(C)n1-c1c(C)n(C)n(-c2ccccc2)c1=O | -11.8% (inactive) | – |
| CN(CCOc1ccccc1)Cc1nc2cc(Cl)ccc2c(=O)[nH]1 | -11.3% (inactive) | – |
| CC(c1nnc(SCC(=O)Nc2sccc2C#N)n1-c1ccc(Cl)cc1)N(C)C (centres undefined) | 8.96% (inactive) | – |
| Cc1ccc(CNC(=O)CCc2c(C)nc3c(c(C)nn3-c3ccccc3)c2C)cc1 | -5.61% (inactive) | – |
| O=C1NN(c2ccccc2)C(=O)/C1=C/c1ccc(-c2cccc(C(=O)O)c2)o1 | – | 20 µM (active) |

| SMILES | activity change, negative = inhibition | Potency |
| --- | --- | --- |
| CC(=O)c1ccc(N2CCN(c3nc4c(S(=O)(=O)c5ccccc5)nnn4c4ccc(Cl)cc34)CC2)cc1 | -14% (inactive) | – |
| Cc1c(Cl)cnc(NC(=O)COC(=O)c2ccc(S(=O)(=O)NCc3ccco3)cc2)c1Cl | -20.6% (inactive) | – |
| Cc1ccc(N2CC(c3nnc(Cc4ccccc4Cl)o3)CC2=O)cc1 (centres undefined) | -12.8% (inactive) | – |
| Cc1ccccc1NC(=O)Cn1c(=O)n(CC2CCC(C(=O)NCCc3ccccc3)CC2)c(=O)c2ccccc21 (centres undefined) | -0.383% (inactive) | – |
| COc1ccc(CCNC(=O)CCCn2c(=O)c3ccccc3n(Cc3ccc(C)cc3)c2=O)cc1OC | -10.4% (inactive) | – |
| O=C(CN1C(=O)CCn2nc(-c3ccccc3)cc21)NCc1ccccc1 | -13.6% (inactive) | – |
| C=C(C)C(=O)O[C@H]1C/C(C)=C\C(=O)/C=C(\C)[C@H](O)[C@@H]2OC(=O)C(=C)[C@@H]21 | – | 20 µM (active) |
| CSc1nc(-c2ccccc2Cl)nc2c1Cc1c(CO)cnc(C)c1O2 | -2.32% (inactive) | – |
| Cc1ccc(S(=O)(=O)c2c(Nc3cccc(Cl)c3)sc(C(=O)c3ccc4c(c3)OCO4)c2N)cc1 | -12.3% (inactive) | – |
| CCOc1ccc(Nc2oc(/C=C/c3ccc(F)cc3)nc2C#N)cc1 | -9.97% (inactive) | – |
| COC(=O)c1c(NC(=O)c2ccc(Cl)c(Cl)c2)sc2c1CCCC2 | -18.5% (inactive) | – |
| Cc1ccc(Cl)cc1-n1ncc2c(N3CCC(C(N)=O)CC3)ncnc21 | -16.5% (inactive) | – |
| Cc1ccc(NC(=O)Cn2cnc3nc4c(cc3c2=O)CCCC4)cc1Cl | -16.6% (inactive) | – |
| Cc1ccccc1NC(=O)CN1C(=O)C(C)(C)c2ccccc21 | -20.7% (inactive) | – |
| Nc1ccc2nc3c(=O)[nH]c(=S)[nH]c3nc2c1 | – | 1.12 µM (active) |
| Cc1ccc(/C=C2\CCn3c2nc2cc(C(=O)O)ccc2c3=O)c(C)c1 | – | 79.4 µM (active) |
| O=C(c1cccs1)c1cn(CCOc2ccc(Cl)cc2)c2ccccc12 | -12.8% (inactive) | – |
| COc1ccc(-c2cc(=O)c3c(O)cc(O[C@@H]4O[C@H](CO[C@@H]5O[C@@H](C)[C@H](O)[C@@H](O)[C@H]5O)[C@@H](O)[C@H](O)[C@H]4O)cc3o2)cc1O | – | 79.4 µM (active) |
| COc1ccc(CCNC(=O)Cn2c(=O)cc(C(F)(F)F)c3c(C)nn(C)c32)c(OC)c1 | -11.4% (inactive) | – |
| O=C(COC(=O)CCC(=O)c1cccs1)NCc1ccco1 | – | 7.08 µM (active) |
| COC(=O)c1sccc1S(=O)(=O)N(CC(=O)Nc1ccc(C)c(F)c1)c1ccc(C)c(C)c1 | -16.4% (inactive) | – |
| Cc1cc(=O)[nH]c(SCc2ccc(Cl)cc2)n1 | -11.7% (inactive) | – |
| O=C(COC(=O)c1ccc([N+](=O)[O-])o1)NC12CC3CC(CC(C3)C1)C2 | – | 79.4 µM (active) |
| CC(C)S(=O)(=O)c1oc(-c2ccc(F)cc2)nc1S(=O)(=O)c1ccc(F)cc1 | -22.2% (inactive) | – |
| CCC(=O)N1c2ccccc2CC1C(=O)N1CCN(c2ccccc2F)CC1 (centres undefined) | -10.7% (inactive) | – |

| SMILES | activity change, negative = inhibition | Potency |
| --- | --- | --- |
| COc1cccc(-c2cc(C(=O)Nc3ccc(C)cc3)[nH]n2)c1 | -20.5% (inactive) | – |
| CC(=O)c1ccc(S(=O)(=O)N2CCN(C(=O)/C=C/c3ccc4ccccc4n3)CC2)cc1 | – | 39.8 µM (active) |
| CC1=C(C(=O)OCc2ccc(C)cc2)C(c2c(Cl)cccc2Cl)CC(=O)N1 (centres undefined) | -15.6% (inactive) | – |
| CCOc1cccc2sc(N3CCN(C(=O)C4CC4)CC3)nc12 | -10.9% (inactive) | – |
| CCOC(=O)c1ccc(CSc2nnc3cc(C)c4ccccc4n23)cc1 | -15% (inactive) | – |
| COc1ccccc1N1CCN(CCCNC(=O)c2cnn(-c3ccccc3Cl)c2C2CCN(C(=O)OC(C)(C)C)CC2)CC1 | -19.7% (inactive) | – |
| CCSc1nnc(NC(=O)c2cc(=O)c3cc(C)c(C)cc3o2)s1 | -14.5% (inactive) | – |
| O=C1OC(C(=O)Nc2cccc(Br)c2)Cc2ccccc21 (centres undefined) | -1.35% (inactive) | – |
| COCCN(CCOC)S(=O)(=O)c1ccc(C(=O)Nc2nc3c(s2)CCc2ccccc2-3)cc1 | -12.8% (inactive) | – |
| COc1cccc(CNC(=O)CN2C(=O)CCc3cc(S(=O)(=O)N4CCOCC4)ccc32)c1 | -7.78% (inactive) | – |
| CCOc1ccc(-c2cc3nc(C4CCN(C(=O)OC(C)(C)C)CC4)c(C(=O)Nc4cccc(CC)c4)cn3n2)cc1 | -17.4% (inactive) | – |
| COc1ccc(Cn2ccnc2SCC(=O)Nc2ccc3c(c2)OCO3)cc1 | -9.75% (inactive) | – |
| Cc1ccc(CN2CCc3nc(N4CCN(C)CC4)ncc3C2)cc1 | -6.28% (inactive) | – |
| Cc1oc2ccc(O)c(CN3CCCCC3)c2c1C(=O)Nc1cccc(C(F)(F)F)c1 | -20.5% (inactive) | – |
| COCCn1c(SCC(=O)N2CCCCCC2)nc2c(c1=O)SCC2 | -10.1% (inactive) | – |
| CCOC(=O)CSC1=Nc2ccccc2C2=NC(CCC(=O)NCc3ccc(F)cc3)C(=O)N12 (centres undefined) | 3.45% (inactive) | – |
| CSc1cccc(NC(=O)CN2C(=O)CCc3cc(S(=O)(=O)N4CCCCC4)ccc32)c1 | -5.6% (inactive) | – |
| CCOc1ccc(NC(=O)c2ncoc2-c2ccco2)cc1 | -22.9% (inactive) | – |
| CCOC(=O)c1c(NC(=O)CSc2nnc(CN3CCOCC3)n2C)sc2c1CCCC2 | -21.9% (inactive) | – |
| Cn1ccc(=Nc2ccc(NC(=O)c3ccc(N=c4ccn(C)c5ccc([N+](=O)[O-])cc45)cc3)cc2)cc1 | – | 5.62 µM (active) |
| CC(C)C(=O)Nc1nc2c(s1)CC(C(C)(C)C)CC2 (centres undefined) | -18.3% (inactive) | – |
| CC(=O)Nc1ccc(NC(=O)C2CCCN(S(=O)(=O)c3ccc4c(c3)CCCC(=O)N4)C2)cc1 (centres undefined) | -15.3% (inactive) | – |
| CN(Cc1ccccc1)S(=O)(=O)c1ccc(F)c(C(=O)Nc2cccc(Cl)c2Cl)c1 | 5.44% (inactive) | – |
| Oc1ccc(Cn2cc[nH]c2=S)cc1 | -4.7% [at 57.1 µM] (inactive) | – |
| O=C(O)c1ccc(COc2c(F)c(F)cc(F)c2F)o1 | – | 44.7 µM (active) |

| SMILES | activity change, negative = inhibition | Potency |
| --- | --- | --- |
| CC1CCN(C(=O)COC(=O)CCC(=O)c2cccs2)CC1 | -13.2% (inactive) | – |
| COc1cc(NC(=O)COC(=O)c2cnc(C)cn2)c(C)cc1[N+](=O)[O-] | -20.1% (inactive) | – |
| C#Cc1ccc([C@@H]2C=C(C(=O)O)O[C@H](OCCCCO)C2)cc1 | – | 20 µM (active) |
| CCN(CC)CCNc1ncnc2c1cnn2-c1cc(Cl)ccc1C | -10.7% (inactive) | – |
| NS(=O)(=O)c1cc(C(=O)OCC(=O)NNC(=O)c2ccccc2)ccc1Cl | -1.41% (inactive) | – |
| Cc1nc2c(c(C)nn2-c2ccccc2)c(C)c1CCC(=O)NCCc1ccc(Cl)cc1 | -13.9% (inactive) | – |
| Cc1ccc(S(=O)(=O)Nc2nc(N)n(-c3ccccc3)n2)cc1 | -3.75% (inactive) | – |
| Cc1ccc(-n2ncc3c(NCCCn4ccnc4)ncnc32)cc1Cl | -18.1% (inactive) | – |
| COc1ccc(CNC(=O)c2cc3c(s2)-c2ccccc2OC3)cc1 | -11.9% (inactive) | – |
| Cc1ccc(N(Cc2ccccc2O)C(=O)c2ccccc2F)cc1 | -15.5% (inactive) | – |
| CCOc1ccccc1N(CC)C(=O)c1cc2ccc3cccnc3c2[nH]1 | -2.25% (inactive) | – |
| CCOc1ccc(NC(=O)CCC(=O)N2CC(C)Oc3ccc(C)cc32)cc1 (centres undefined) | -2.33% (inactive) | – |
| CCOc1cccc(CC(=O)N2CCc3c([nH]c4ccccc34)C2c2ccc(F)cc2)c1OCC (centres undefined) | -20.2% (inactive) | – |
| Cc1cccc(C(C)C)c1NC(=O)C(NS(=O)(=O)c1cccc2nsnc12)c1ccccc1 (centres undefined) | -7.33% (inactive) | – |
| C=CCC1(C#N)C(=S)NC(C)=C(C(=O)OCC)C1c1ccccc1 (centres undefined) | -9.51% (inactive) | – |
| COc1cccc(Nc2nc3ccccc3c3nncn23)c1 | -17.8% (inactive) | – |
| CC(=O)Nc1ccc(S(=O)(=O)Nc2ccc(-c3ccc4nnc(C)n4n3)cc2)cc1 | -16.5% (inactive) | – |
| CCc1nnc(NC(=O)CCC(=O)NCc2ccccc2OC)s1 | -7.14% (inactive) | – |
| Cc1cc(F)ccc1NC1(c2ccccc2)C(=O)c2ccccc2C1=O | -18.4% (inactive) | – |
| Cc1ccc(NS(=O)(=O)c2ccc(N/N=C/c3ccccc3OCC(=O)O)c([N+](=O)[O-])c2)c(C)c1 | – | 70.8 µM (active) |
| Cc1ccc(C(=O)c2ccc(N3CCN(C)CC3)c([N+](=O)[O-])c2)cc1 | -11.6% (inactive) | – |
| O=C1/C(=C\c2cccnc2)CN(Cc2ccccc2)C/C1=C\c1cccnc1 | – | 50.1 µM (active) |
| CCOC(=O)C1=C(c2ccc(OC)cc2)C(=O)c2ccccc2C1=O | – | 89.1 µM (active) |
| O=C1/C(=C\c2ccc([N+](=O)[O-])cc2)CS(=O)(=O)C/C1=C/c1ccc([N+](=O)[O-])cc1 | – | 15.8 µM (active) |
